Hits are enriched below; roughly 2.2% of the tested compounds scored in any of these assays.
TWEAK-Fn14 inh – inhibitors of TWEAK-Fn14 signaling, primary screen, luciferase reporter cells, uHTS; TWEAK-stimulated Fn14 reporter cells, luciferase luminescence, 8 h; inhibition, % at 10 µM; AID 1159606, 2016; 2% of 360,000 active; in the data active = inhibition above about 50%
HSP90 refold inh – HSP90 inhibitors, primary screen, cell lysate, luminescence; Heat shock protein HSP 90 (rabbit reticulocyte lysate; luciferase refolding); Rabbit reticulocyte lysate, luciferase refolding luminescence, 3 h; inhibition, % at 5.6 µM; 0.91% of 290,000 active;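 active = inhibition above the screen-wide mean plus 3 SD, computed separately per campaign, cut at about 16% in these data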;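 also: 0% = DMSO wells and 100% = 60 µM geldanamycin wells; inhibitors lower the luminescence because luciferase stays unfolded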
TROY NFkB inh – inhibitors of TROY-driven NF-kB signaling, primary screen, Q293 LMP1-TROYcd cells, NF-kB luciferase, uHTS | 0.98% of 360,000 active | Q293 LMP1-TROYcd NF-kB luciferase reporter, 4 h | AID 1347056, 2019 | inhibition, % at 10 µM;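 active = compounds whose plate-normalised and pattern-corrected inhibition of the luciferase reporter signal at the single screening dose is 50% or more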
LGR2 inh – inhibitors of bursicon-induced LGR2 CRE-luciferase signal, primary screen, cell-based, HEK293, CRE-luciferase reporter, bursicon stimulation. Drosophila bursicon receptor LGR2 (rickets). 0.35% of 380,000 active. bursicon-stimulated, 4 h. inhibition, % at 9.99 µM;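 active = drop in luminescence signal, shown as inhibition above about 50% in the replicate tests, limit read from the data, passing the limit was not always enough; inconclusive = probably only some replicates passing the limit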;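 also: agonist challenge used bursicon conditioned medium at about half maximal strength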
* marks the source's active call; other numbers are inactive results; u = inconclusive; x = not tested or not shown.

SMILES | TWEAK-Fn14 inh | HSP90 refold inh | TROY NFkB inh | LGR2 inh
CCOc1ccccc1-c1c2cc(O)c(=O)cc-2oc2cc(O)c(O)cc12 | 74.3* | 0.3 | 22.5 | x
O=C(C1CCCC1)N1C[C@H]2[C@@H](c3ccccc31)[C@@H](CO)N2C(=O)Cc1ccccn1 | x | x | x | -1.7
Cn1cnc(S(=O)(=O)N[C@@H]2CC[C@H](CC(=O)Nc3ccc(-c4ccccc4)cc3)O[C@@H]2CO)c1 | x | x | x | -17.8
CCc1nnc(NC(=O)CN2CCN(Cc3cccc(Cl)c3)CC2)s1 | 0.2 | 2.2 | 0.8 | -17.7
O=C(CCCCl)Nc1nc(-c2ccc3c(c2)OCCO3)cs1 | 51.3* | -2.2 | 23.9 | -71.3
Cc1cccc(C)c1OCC(=O)NNC(=O)c1ccoc1C | 51.2* | -2.0 | x | x
O=C(Nc1ccc(Cl)c(S(=O)(=O)N2CCOCC2)c1)c1ccc(OCC2CCCO2)cc1 (stereo not drawn) | 98.9* | -1.6 | 76.7* | x
CCc1ccc(-c2nc(CSCC(=O)NCCCN3CCCC3=O)c(C)o2)cc1 | 84.3* | 4.7 | 21.1 | x
COc1ccc(S(=O)(=O)N[C@@H]2CC[C@H](CC(=O)N3CCN(c4ccccc4)CC3)O[C@@H]2CO)cc1 | x | x | x | -8.4
CSc1nc2ccc(N3C(=O)C4CCCCC4C3=O)cc2s1 (stereo not drawn) | 106.7* | 2.2 | -36.0 | x
CC(C)c1ccc(C2c3[nH]c4ccccc4c3C[C@H]3C(=O)N(c4ccccc4C(=O)N4CCC[C@H]4C(=O)O)C(=O)N23)cc1 (stereo partly drawn) | 43.7 | 0.5 | 66.7* | -32.3
O=C(C[C@@H]1C[C@H]2c3cc(NC(=O)C4CCC4)ccc3O[C@H]2[C@@H](CO)O1)NCC1CC1 | x | x | x | -0.5
C[C@H](CO)N1C[C@H](C)[C@@H](CN(C)S(=O)(=O)c2cn(C)cn2)Oc2ccc(NS(=O)(=O)c3ccc(F)cc3)cc2C1=O | x | x | x | -12.5
CN(c1ccccc1)S(=O)(=O)c1ccc(NC(=O)c2ccccc2)cc1 | 17.6 | -4.0 | 10.6 | -9.7
O=C(NCC[C@H]1CC[C@H](NS(=O)(=O)c2ccc(Cl)cc2)[C@@H](CO)O1)Nc1ccc(F)cc1 | x | x | x | -23.6
O=C(CSCc1cccc(CSCC(=O)Nc2ccc3ccccc3c2)n1)Nc1ccc2ccccc2c1 | 67.1* | 11.8 | 38.2 | x
OCCC1CN(Cc2cc(F)ccc2-n2cccn2)CCN1C1CCCC1 (stereo not drawn) | 91.2* | 5.9 | 8.3 | -12.0
Cc1cc(C)nc(SCC(=O)c2cc3ccccc3oc2=O)n1 | -3.7 | 1.5 | 0.2 | x
CC(C)NC(=O)Nc1ccc2c(c1)C(=O)N(C)[C@H]1CC[C@@H](CC(=O)NC3CCCCC3)O[C@H]1CO2 | x | x | x | 12.3
O=C(NC(Nc1ncc(S(=O)(=O)c2ccc([N+](=O)[O-])cc2)s1)(C(F)(F)F)C(F)(F)F)c1ccc(Cl)cc1 | 46.9 | 2.1 | 53.0* | x
O=C(Nc1ccc2c(c1)OCCO2)C1CCCN(S(=O)(=O)Cc2ccccc2)C1 (stereo not drawn) | 54.2* | 2.2 | 24.0 | x
NNc1nc2c(F)cccc2s1 | 62.1* | 5.7 | 68.5* | -15.7
CC(=C1SC(=S)NC1=O)c1ccccc1 | -8.5 | x | -20.1 | -6.6
Cc1cccc(NS(=O)(=O)c2ccc(-c3cnc(C4CC4)o3)cc2)c1C | 30.7 | 4.2 | 57.6* | -4.9
Cc1cc(C(=O)Nc2cccc3c2O[C@H](CN(C)C(=O)NC2CCCCC2)[C@@H](C)CN([C@H](C)CO)C3=O)n(C)n1 | x | x | x | -11.9
SMILES | TWEAK-Fn14 inh | HSP90 refold inh | TROY NFkB inh | LGR2 inh
Fc1ccc(-c2nc3n(n2)Cc2ccccc2-3)cc1 | 58.2* | 7.7 | 29.9 | x
COc1ccccc1N1CCN(C(=S)Nc2ccc(F)cc2)CC1 | 36.9 | 13.2 | 53.1* | 6.5
CCc1cccc(NC(=S)Nc2cccc3ccccc23)c1 | 6.2 | 7.0 | 52.2* | -46.9
CC(=O)c1ccc(NC(=O)CCC(=O)OCC(F)(F)C(F)F)cc1 | -6.4 | 16.6* | 22.4 | x
CN(C)c1ccc(N=Nc2nccs2)cc1 | 79.4* | x | 37.6 | 85.6*
CCOC(=O)c1ccc(-n2c(CN3CCC(C(N)=O)CC3)nc3ccc([N+](=O)[O-])cc3c2=O)cc1 | 15.4 | 0.7 | 54.7* | -16.2
Cn1c(C(=O)Nc2ccccc2)cc2sccc21 | 12.1 | -2.4 | -40.1 | x
COc1ccc(CC2(CO)CCN(S(=O)(=O)c3cccc4cccnc34)CC2)cc1 | 56.0* | 1.9 | 14.4 | -3.9
O=C(NCC(=O)N1CCCCCCC1)c1ccc(Cl)cc1 | 12.4 | x | -36.5 | -37.6
COc1cccc(NC(=S)NC(=O)/C=C/c2ccc(F)cc2)c1 | -9.7 | 1.5 | -2.3 | -1.1
CCOc1ccc(CCNC(=O)Cn2ncn3nc(-c4ccc(OC)cc4)cc3c2=O)cc1 | -20.5 | -1.3 | -14.1 | -1.7
CCOC(=O)N1CCN(C(=O)C2CCN(S(=O)(=O)c3ccc(Cl)cc3)CC2)CC1 | -3.7 | 5.2 | 10.6 | x
Fc1ccc(-c2cn3cc(C(F)(F)F)cc(Cl)c3n2)cc1 | 3.6 | -0.4 | -62.4 | x
C[C@@H]1CN([C@@H](C)CO)C(=O)Cc2cc(NS(=O)(=O)c3ccccc3)ccc2O[C@H]1CN(C)Cc1ccc(C(F)(F)F)cc1 | x | x | x | 5.7
CCC12CC1(C(=O)OC)C(=O)N1CCc3c([nH]c4ccccc34)C12 (stereo not drawn) | -28.6 | x | 62.0* | x
CCc1ccccc1N(CC(=O)NC1CCCCC1)C(=O)CCCC(=O)Nc1ccccn1 | 79.7* | -2.5 | 13.6 | 6.3
CSc1nc(N)c2c3c(sc2n1)COC(C(C)C)C3 (stereo not drawn) | 5.7 | 0.2 | 6.8 | x
O=C(O)CSc1ncnc2c1oc1ccccc12 | 29.9 | -3.7 | x | x
CCC(=O)Nc1cccc(C(=O)/C=C/c2ccc(F)cc2)c1 | 71.6* | 4.2 | 19.4 | 10.3
COc1ccc(S(=O)(=O)N(C)CC(=O)Nc2ccccc2C(F)(F)F)cc1OC | 74.0* | -1.7 | x | x
CCC(=O)Nc1ccc2c(c1)C(=O)N(C)[C@H]1CC[C@H](CC(=O)NCCc3ccccc3)O[C@@H]1CO2 | x | x | x | -4.3
O=C(Nc1ccccc1Cl)N1[C@H](CO)[C@@H]2c3ccccc3NC[C@@H]21 | x | x | x | -38.9
O=C(CSc1nnc(-c2ccccc2)o1)c1ccc2c(c1)OCCO2 | 20.4 | -4.8 | 58.7* | x
COc1cccc(NC(=O)Nc2nnc(CC(=O)Nc3ccccc3)s2)c1 | 50.6* | -5.7 | 30.0 | -0.6
O=C(Nc1cccc(Br)c1)c1ccc(Cl)c(S(=O)(=O)N2CCOCC2)c1 | 77.2* | -1.2 | 45.4 | 12.9
Clc1ccccc1N1CCN(c2ncnc3nc[nH]c23)CC1 | -11.3 | 58.2* | 1.9 | 7.9

Screens as filed in PubChem BioAssay.
